Measurements reported in the supplement of paper PMC3545927.
This is one part of the list. How many sequences the whole screen found active is unknown.

B1: HC1711 (peptide)
chain: CAMEDCSQHLAGNASASA
B2: HC682 (peptide)
chain: CAIITSLTGRAGNASASA
B3: HC2273 (peptide)
chain: CARLEVVTSTAGNASASA
B4: FS-3003 (peptide)
chain: CARNARNVSQAGNASASA
B5: FS-3002 (peptide)
chain: CARNARHADGAGNASASA
B6: FS-2429 (peptide)
chain: CARLARFADGAGNASASA
B7: FS-1755 (peptide)
chain: CARNARIVHLAGNASASA
B8: HC199 (peptide)
chain: CAAQPGYPWPAGNASASA
B9: HC1237 (peptide)
chain: CAEYPVGSQLAGNASASA
B10: FS-2587 (peptide)
chain: CARQKRSINLAGNASASA
B11: FS-3036 (peptide)
chain: CARQKRSIHEAGNASASA
B12: FS-2174 (peptide)
chain: CARQTRSSTEAGNASASA
B13: HC1012 (peptide)
chain: CAREFDEMEEAGNASASA
B14: FS-2244 (peptide)
chain: CARVNRSVHEAGNASASA
B15: FS-3260 (peptide)
chain: CARQKRSMEEAGNASASA
B16: HC2572 (peptide)
chain: CASTPCSAHEAGNASASA
B17: FS-1813 (peptide)
chain: CAVEKRGVHEAGNASASA
B18: HC816 (peptide)
chain: CADIIICDECAGNASASA
B19: FS-2443 (peptide)
chain: CARQIRGLEEAGNASASA
B20: FS-2754 (peptide)
chain: CARQKRIIGGAGNASASA
B21: FS-3035 (peptide)
chain: CARQKREIDVAGNASASA
B22: FS-2507 (peptide)
chain: CARQKRSIVVAGNASASA

Molecular target: furin, P09958
Sequence (P09958 whole entry): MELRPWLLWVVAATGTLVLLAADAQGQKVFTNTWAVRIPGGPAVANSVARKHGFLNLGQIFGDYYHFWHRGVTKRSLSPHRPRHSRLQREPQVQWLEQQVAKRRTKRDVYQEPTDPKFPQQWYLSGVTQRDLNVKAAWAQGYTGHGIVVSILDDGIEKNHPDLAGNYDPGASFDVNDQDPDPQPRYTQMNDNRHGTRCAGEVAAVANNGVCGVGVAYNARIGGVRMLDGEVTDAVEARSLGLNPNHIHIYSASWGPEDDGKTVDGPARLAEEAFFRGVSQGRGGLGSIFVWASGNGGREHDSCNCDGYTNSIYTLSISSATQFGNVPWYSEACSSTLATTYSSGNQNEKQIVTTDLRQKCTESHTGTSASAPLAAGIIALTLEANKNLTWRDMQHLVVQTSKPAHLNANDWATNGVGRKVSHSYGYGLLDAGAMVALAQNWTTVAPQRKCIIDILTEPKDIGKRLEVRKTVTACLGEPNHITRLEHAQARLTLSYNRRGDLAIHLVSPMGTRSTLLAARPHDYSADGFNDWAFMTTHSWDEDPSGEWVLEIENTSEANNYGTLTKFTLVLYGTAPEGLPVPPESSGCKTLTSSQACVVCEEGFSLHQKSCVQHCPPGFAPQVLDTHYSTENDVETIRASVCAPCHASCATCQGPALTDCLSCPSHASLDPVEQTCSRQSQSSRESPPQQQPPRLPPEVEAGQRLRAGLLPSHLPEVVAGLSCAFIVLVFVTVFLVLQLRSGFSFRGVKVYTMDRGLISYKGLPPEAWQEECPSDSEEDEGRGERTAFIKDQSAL
Assay: furin cleavage Z-score vs untreated control; higher = more cleavage, active = 3.5 or more, inactive = 1 or less, 8 variable residues between constant flanks
Method in brief: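 Purified furin cleaved 8-mer peptides that were fused to a cDNA oligonucleotide and held on magnetic beads by their N-terminus. Each 0.01 ml reaction used a 1:10 enzyme:substrate ratio in 50 mM HEPES pH 7.5 with CaCl2 and NaCl and ran 7.5, 15 or 30 min. Released DNA was adapter-tagged by PCR and sequenced, and read counts gave abundance. The cleavage Z-score came from log counts against furin-free reactions, lowess-adjusted and scaled by median absolute deviation.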

| Sequence | furin cleavage Z-score (7.5 min) | furin cleavage Z-score (15 min) | furin cleavage Z-score (30 min) |
| --- | --- | --- | --- |
| B1 | 0.722 (inactive) | 2.02 | 1.16 |
| B2 | -0.473 (inactive) | 0.458 (inactive) | 0.0661 (inactive) |
| B3 | 0.609 (inactive) | 1.11 | -1.08 (inactive) |
| B4 | 4.25 (active) | 6.14 (active) | 5.98 (active) |
| B5 | 3.28 | 5.44 (active) | 3.84 (active) |
| B6 | -1.13 (inactive) | 2.8 | 0.514 (inactive) |
| B7 | 0.861 (inactive) | 0.108 (inactive) | -0.00636 (inactive) |
| B8 | 0.109 (inactive) | 0.367 (inactive) | 0.143 (inactive) |
| B9 | -1.22 (inactive) | -1.49 (inactive) | -1.3 (inactive) |
| B10 | 7.01 (active) | 6.9 (active) | 10.1 (active) |
| B11 | 9.78 (active) | 11 (active) | 9.29 (active) |
| B12 | 0.51 (inactive) | 2.13 | 2.17 |
| B13 | -0.916 (inactive) | -1.39 (inactive) | -1.93 (inactive) |
| B14 | 0.826 (inactive) | 3.34 | 3.78 (active) |
| B15 | 7.94 (active) | 7.89 (active) | 8.14 (active) |
| B16 | -0.869 (inactive) | -0.151 (inactive) | 0.67 (inactive) |
| B17 | -1.62 (inactive) | -0.803 (inactive) | -0.675 (inactive) |
| B18 | -1.61 (inactive) | -0.956 (inactive) | 0.174 (inactive) |
| B19 | 0.837 (inactive) | 3.93 (active) | 3.31 |
| B20 | -1.16 (inactive) | -0.537 (inactive) | 0.0214 (inactive) |
| B21 | 10.8 (active) | 12.7 (active) | 11.5 (active) |
| B22 | 7.83 (active) | 9.33 (active) | 8.84 (active) |
